The record followed here is PubChem BioAssay.

Experiment [1] in a line: compounds binding Alexa647 anti-His antibody – biochemical, small-molecule microarray, 635 nm fluorescence, artefact control for SMM control protein annotation, primary screen (AID 1128).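 Also: score merges feature fluorescence with signal-to-noise for each printed compound spot.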 The following applies: higher = more signal.
The test system of experiment [2] is Human papillomavirus type 1a E7 protein (residues 1-88). Description: HPV1a E7 small-molecule binders, primary screen, biochemical, small-molecule microarray, residues 1-88, 635 nm (AID 1129). The following applies: small-molecule microarray binding, fluorescence 635 nm; higher = more signal.
The target of experiment [3] is Focal adhesion kinase 1 (Homo sapiens) (UniProt Q05397). Description: PTK2 protein binding on printed compound slides – biochemical, small-molecule microarray, 635/667 nm fluorescence, BSA, DTT, primary screen (AID 1130).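 Also: composite of spot emission at 667 nm and signal to noise over triplicate slides.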 As to conditions: 635 nm fluorescence, higher = more signal.
Focal adhesion kinase 1 (Homo sapiens), sequence (Q05397 whole entry, looked up): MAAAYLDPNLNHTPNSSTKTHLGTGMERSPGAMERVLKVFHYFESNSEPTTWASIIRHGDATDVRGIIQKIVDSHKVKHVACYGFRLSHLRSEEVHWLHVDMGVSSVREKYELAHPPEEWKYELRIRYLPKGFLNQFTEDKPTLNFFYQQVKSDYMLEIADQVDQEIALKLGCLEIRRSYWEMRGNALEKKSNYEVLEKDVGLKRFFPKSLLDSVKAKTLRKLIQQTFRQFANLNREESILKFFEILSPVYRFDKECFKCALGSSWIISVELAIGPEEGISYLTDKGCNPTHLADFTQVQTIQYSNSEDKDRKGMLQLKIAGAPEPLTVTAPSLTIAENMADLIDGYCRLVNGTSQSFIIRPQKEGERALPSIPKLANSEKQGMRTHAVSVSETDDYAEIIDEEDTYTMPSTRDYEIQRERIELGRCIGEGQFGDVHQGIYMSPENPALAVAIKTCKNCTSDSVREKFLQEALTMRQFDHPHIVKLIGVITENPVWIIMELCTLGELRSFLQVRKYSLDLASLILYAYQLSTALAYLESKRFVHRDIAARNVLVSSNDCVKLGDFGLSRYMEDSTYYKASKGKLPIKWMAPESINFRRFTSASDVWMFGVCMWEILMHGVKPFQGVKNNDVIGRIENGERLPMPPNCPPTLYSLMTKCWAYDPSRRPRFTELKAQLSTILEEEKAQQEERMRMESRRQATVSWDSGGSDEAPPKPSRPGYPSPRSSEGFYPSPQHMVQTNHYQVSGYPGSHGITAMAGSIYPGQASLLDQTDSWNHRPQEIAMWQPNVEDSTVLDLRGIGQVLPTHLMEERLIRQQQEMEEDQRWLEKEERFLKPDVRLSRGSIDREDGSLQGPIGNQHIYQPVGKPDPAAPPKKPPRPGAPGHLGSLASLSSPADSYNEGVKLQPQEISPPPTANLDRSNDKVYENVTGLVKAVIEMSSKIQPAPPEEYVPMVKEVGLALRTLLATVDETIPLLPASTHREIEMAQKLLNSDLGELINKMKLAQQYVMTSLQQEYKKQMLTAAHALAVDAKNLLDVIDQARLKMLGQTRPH
In experiment [4] the test system is Fibrinogen (Alexa647-labelled). Description: Alexa647-fibrinogen binding to printed small molecules – biochemical, small-molecule microarray, 635/667 nm fluorescence, artefact control for SMM control-protein annotation, profiling panel (AID 1131).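 Also: z-score merges 667 nm fluorescence with per-spot signal-to-noise over triplicate slides.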 The following applies: fibrinogen-A647 binding fluorescence, higher = more signal.
Experiment [5] concerns the target Follistatin (Homo sapiens) (UniProt P19883). Put plainly: FST protein binding to printed compounds – biochemical, small-molecule microarray, 635/667 nm fluorescence, primary screen (AID 1132). As to conditions: 635 nm fluorescence, higher = more signal.
In experiment [6] the target is Fibroblast growth factor 2 (Homo sapiens) (UniProt P09038). Description: basic fibroblast growth factor binding to printed compounds – biochemical, small-molecule microarray, 635/667 nm fluorescence, primary screen (AID 1133). The following applies: FGF2, fluorescence 635/667, higher = more signal.
Fibroblast growth factor 2 (Homo sapiens), sequence (P09038 whole entry, looked up): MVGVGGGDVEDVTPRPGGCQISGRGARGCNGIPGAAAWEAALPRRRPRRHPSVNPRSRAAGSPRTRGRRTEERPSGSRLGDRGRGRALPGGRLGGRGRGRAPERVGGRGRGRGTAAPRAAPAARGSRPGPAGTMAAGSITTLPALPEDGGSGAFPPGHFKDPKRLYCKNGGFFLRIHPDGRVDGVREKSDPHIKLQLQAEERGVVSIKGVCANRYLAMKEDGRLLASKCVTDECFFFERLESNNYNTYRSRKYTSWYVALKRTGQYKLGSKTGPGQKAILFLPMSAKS
Experiment [7] is described as follows: JC-1 mitochondrial potential readout, lung cancer cells – cell-based, A549, JC-1 fluorescence, basal, 24 h, 100 nL, profiling panel (AID 1138).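 Also: A549 lung adenocarcinoma cells under basal conditions with no added stimulus; test concentration not given here.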 The following applies: higher = more signal.
The subject of the next experiment is Lefty1. Description: Lefty1 protein binding to printed compounds – biochemical, small-molecule microarray, 635/667 nm fluorescence, primary screen (AID 1139). As to conditions: fluorescence 635/667, higher = more signal.
Experiment [8] relates to wheat germ agglutinin (Triticum aestivum), Alexa647-labelled. Description: Alexa647-WGA lectin binding to printed small molecules – biochemical, small-molecule microarray, 635/667 nm fluorescence, artefact control for SMM control-protein annotation, profiling panel (AID 1140).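 Also: score merges 667 nm feature emission with signal to noise over triplicate slides.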 The following applies: WGA-A647 binding, 635 nm fluorescence, higher = more signal.
The target in experiment [9] is Luciferin 4-monooxygenase (Photinus pyralis) (UniProt P08659). Description: inhibition of purified Photinus pyralis luciferase – biochemical, luminescence, purified enzyme, 2006 set, primary screen (AID 1141).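 Also: cell-free assay with purified firefly luciferase at 100 ng per well in PBS; test concentration not given here.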 As to conditions: purified firefly luciferase, SteadyGlo luminescence, 30 min; higher = more signal, called active from +8 up or from −8 down.
Luciferin 4-monooxygenase (Photinus pyralis), sequence (P08659 whole entry, looked up): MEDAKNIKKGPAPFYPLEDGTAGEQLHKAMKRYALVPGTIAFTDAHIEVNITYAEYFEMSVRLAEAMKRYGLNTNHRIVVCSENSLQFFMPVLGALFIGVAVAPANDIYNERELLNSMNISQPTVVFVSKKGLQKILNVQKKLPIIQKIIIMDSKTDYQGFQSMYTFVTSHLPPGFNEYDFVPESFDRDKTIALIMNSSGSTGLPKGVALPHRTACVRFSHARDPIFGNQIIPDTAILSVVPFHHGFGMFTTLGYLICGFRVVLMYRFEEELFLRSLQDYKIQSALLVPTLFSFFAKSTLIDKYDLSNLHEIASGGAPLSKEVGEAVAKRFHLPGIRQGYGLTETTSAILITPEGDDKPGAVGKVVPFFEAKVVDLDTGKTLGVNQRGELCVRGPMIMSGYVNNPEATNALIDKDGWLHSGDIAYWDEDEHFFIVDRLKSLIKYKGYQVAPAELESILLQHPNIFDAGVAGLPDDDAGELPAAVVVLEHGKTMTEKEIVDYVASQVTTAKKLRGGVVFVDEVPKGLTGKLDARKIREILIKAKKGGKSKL

Calls of active or inactive are those of the source.

Follistatin (Homo sapiens), sequence (P19883 whole entry, looked up): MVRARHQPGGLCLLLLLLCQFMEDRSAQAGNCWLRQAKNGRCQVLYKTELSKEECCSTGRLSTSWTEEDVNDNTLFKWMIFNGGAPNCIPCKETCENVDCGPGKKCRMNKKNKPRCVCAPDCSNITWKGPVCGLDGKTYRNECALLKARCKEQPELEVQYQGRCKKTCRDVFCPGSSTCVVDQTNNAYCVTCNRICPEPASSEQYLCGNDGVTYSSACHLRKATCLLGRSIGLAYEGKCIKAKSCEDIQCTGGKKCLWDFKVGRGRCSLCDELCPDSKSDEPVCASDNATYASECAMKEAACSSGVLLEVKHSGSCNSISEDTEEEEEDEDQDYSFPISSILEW

Take `CN(C)C(=O)[C@@]1(CCS(=O)(=O)c2ccccc2)N=C(c2ccc(OCCCO)cc2)O[C@H]1c1ccccc1N=[N+]=[N-]`: the composite z-score in experiment [1] was 0.838; in [2], 1.25; in [3] it was 0.601; in experiment [4], 1; in experiment [5], 1.1; in [6] it was 0.58. Besides, the results for the composite z-score (in the experiment on Lefty1; in experiment [8]) were 0.267 and 0.371, respectively. In addition, the z-score is 0.371 in experiment [7] and -11 (active) in [9].

Take `COCCOC(=O)N1C(=O)[C@@]2(c3cc(C#CCC(C(=O)OC)C(=O)OC)ccc31)[C@H](C(=O)N1CCc3cc(OC)c(OC)cc3C1)[C@H]1C(=O)O[C@H](c3ccccc3)[C@H](c3ccccc3)N1[C@@H]2c1ccc(O)cc1`: the composite z-score in experiment [1] amounted to 1.82; in [2] it was 1.21; in experiment [3] it was 0.221; in experiment [4], 0.787; in experiment [5], 1.36; in [6] it was 1.59. Further, the composite z-score stood at 1.11 in the experiment with Lefty1 and 1.05 in [8]. The z-score in experiment [7] is -0.132; in experiment [9], 1.01 (inactive).

Take `Cc1ccc(F)cc1S(=O)(=O)N[C@@H]1CCN(Cc2ccc3[nH]ccc3c2)C1`: the composite z-score was 0.426 in experiment [1]; 0.479 in experiment [2]; -0.105 in experiment [3]; -0.0254 in experiment [4]; 1.06 in experiment [5]; 0.561 in experiment [6]. Moreover, the composite z-score stood at 0.543 with Lefty1 and 0.0689 in experiment [8]. Further, the results for the z-score in [7] and in experiment [9] were 0.316 and 0.175 (inactive), respectively.

As for `COc1ccc([Si](C)(C)[C@@H]2[C@@H](CC(=O)N(CCO)Cc3ccccc3)O[C@]3(C(=O)N(Cc4ccc(N5CCC5=O)cc4)c4ccccc43)[C@H]2C)cc1`, the composite z-score in [1] is 1.28; in experiment [2], -0.324; in [3] it was -0.162; in [4], -0.263; in experiment [5] it was 0.818; in experiment [6] it was 0.988. Further, the composite z-score in the experiment on Lefty1 was determined as 0.565; in [8] it was 0.431. Also, the results for the z-score in experiment [7] and in [9] were 0.445 and 0.295 (inactive), respectively.

For `COCCOC(=O)N1C(=O)[C@@]2(c3cc(C#CC4=CCCCC4)ccc31)[C@H](C(=O)N1CCc3cc(OC)c(OC)cc3C1)[C@H]1C(=O)O[C@H](c3ccccc3)[C@H](c3ccccc3)N1[C@@H]2c1ccc(O)cc1`, the composite z-score came to 1.62 in experiment [1]; 1.2 in experiment [2]; 0.596 in experiment [3]; 0.947 in [4]; 0.861 in [5]; 0.998 in [6]. Further, the composite z-score in the experiment on Lefty1 was 0.917; in experiment [8] it was 0.854. Further, the z-score in experiment [7] was -0.608; in experiment [9] it was -0.914 (inactive).

Consider `O=C1c2ccccc2[C@](Cc2ccccc2I)(C(=O)O)[C@H](c2ccc(CO)cc2)N1Cc1ccccc1`, for which the composite z-score in experiment [1] is 0.729; in experiment [2], 0.0602; in [3], 2.7; in experiment [4], 0.303; in experiment [5] it was -0.584; in experiment [6] it was -0.42. The figures for the composite z-score (in the experiment with Lefty1; in experiment [8]) were -0.827 and 0.471, respectively. Further, the z-score was 0.068 in [7] and -0.443 (inactive) in experiment [9].

For the compound `C=C(/C(=C/C[C@@H](OC(C)=O)c1ccccc1OCCO)c1cc(C(=O)OC)ccc1OC)C(C)C`, the composite z-score was 1.37 in [1]; 0.136 in [2]; 0.0593 in experiment [3]; -0.0872 in experiment [4]; 0.425 in experiment [5]; 0.212 in [6]. In addition, the composite z-score was found to be 0.282 in the experiment with Lefty1 and 0.368 in experiment [8]. The z-score in experiment [7] was 1.68; in [9], -1.47 (inactive).

Turning to `COC(=O)[C@@]1(Cc2ccccc2)[C@@H]2[C@@H](CC(=O)[C@H]2CC(=O)C(=O)N(C)C)CN1C(=O)c1ccccc1`, the composite z-score is 1.33 in [1]; 0.577 in experiment [2]; 0.434 in [3]; 0.601 in experiment [4]; -0.155 in experiment [5]; -0.112 in experiment [6]. Moreover, the composite z-score in the experiment with Lefty1 was -0.575; in experiment [8] it was 0.0553. Also, the z-score in experiment [7] is 1.19; in [9], 0.558 (inactive).

For the compound `C[C@@H](OCc1ccccc1)C1NC(=O)[C@@]23C(=O)N[C@@H](Cc4ccccc4)C2[C@H](C)[C@@]2(C)O[C@H]2C3/C=C/C/C=C\CNC(=O)[C@H](Cc2ccccc2)NC1=O` (stereo not given in full), the composite z-score is 0.276 in experiment [1]; -0.197 in experiment [2]; -0.422 in experiment [3]; 0.569 in [4]; 0.793 in experiment [5]; 0.803 in [6]. Further, the composite z-score was 0.557 in the experiment with Lefty1 and -0.228 in experiment [8]. The z-score in experiment [7] was -0.227; in [9], -3.26 (inactive).

Turning to `COC(=O)[C@H](Cc1ccc(O)cc1)N1CC2=CCCC=C[C@@H]2[C@H]1[C@H](O)Cc1ccccc1`, the composite z-score in experiment [1] is 0.0409; in experiment [2] it was -0.24; in experiment [3], -0.0148; in experiment [4], 0.92; in experiment [5], 0.359; in [6], 0.348. The figures for the composite z-score (with Lefty1; in [8]) were 0.58 and 0.216, respectively. In addition, the z-score is -0.934 in experiment [7] and -1.63 (inactive) in [9].

With `CC(=O)NCCCC[C@@H]1NC(=O)[C@@H]2C[C@H](C(=O)NCCCCCC[N+](C)(C)C)[C@H](c3ccc(O)cc3)N2C1=O`, the composite z-score in experiment [1] was 3.45; in experiment [2], 0.377; in experiment [3], -0.153; in [4], 0.333; in experiment [5], 1.41; in experiment [6], 1.56. The composite z-score came to 0.907 in the experiment with Lefty1 and 0.78 in experiment [8]. The z-score in [7] is -0.856; in experiment [9] it was 0.32 (inactive).

Regarding `[N-]=[N+]=Nc1ccccc1[C@@H]1OC(c2ccc(OCCCO)cc2)=N[C@]1(Cc1ccccc1)C(N)=O`, the composite z-score in experiment [1] is 1.91; in experiment [2] it was 0.445; in [3] it was 0.474; in experiment [4], 0.899; in experiment [5] it was 0.207; in [6], -0.425. In addition, the results for the composite z-score (with Lefty1; in experiment [8]) were -0.188 and 0.619, respectively. Moreover, the z-score in [7] was 1.86; in experiment [9] it was -8.14 (active).

Regarding `O=C1O[C@@H](c2ccccc2)[C@@H](c2ccccc2)N2[C@@H](c3ccc(OCCO)cc3)[C@]3(C(=O)Nc4ccc(C#CCCO)cc43)[C@@H](C(=O)Nc3nc4ccccc4s3)[C@H]12`, the composite z-score in experiment [1] came to 0.324; in [2], 1.13; in [3], 0.256; in experiment [4], 0.978; in experiment [5] it was 1.4; in experiment [6], 0.474. For the same compound, the results for the composite z-score (with Lefty1; in experiment [8]) were 0.502 and 0.468, respectively. Further, the results for the z-score in experiment [7] and in experiment [9] were -2.19 and -0.7 (inactive), respectively.

In the case of `COc1ccc([Si](C)(C)[C@@H]2[C@@H](CCO)O[C@]3(C(=O)N(Cc4ccccc4)c4ccc(N5C(=O)c6ccccc6Oc6ccccc65)cc43)[C@H]2C)cc1`, the composite z-score in experiment [1] was 0.176; in experiment [2] it was 0.106; in experiment [3], 0.0875; in experiment [4], -0.0507; in experiment [5], 0.0192; in experiment [6] it was -0.539. In addition, the composite z-score in the experiment on Lefty1 stood at 0.172; in [8], 0.204. For the same compound, the z-score in [7] was -0.0766; in experiment [9] it was 0.762 (inactive).

Regarding `CN(C)CCCC[C@@H]1NC(=O)[C@H]2C[C@@H](C(=O)NCc3ccc(F)cc3)[C@@H](c3ccc(O)cc3)N2C1=O`, the composite z-score in [1] was 2.75; in experiment [2], 0.0526; in experiment [3], -0.193; in [4], 0.563; in experiment [5], 1.41; in experiment [6] it was 1.93. Also, the composite z-score with Lefty1 is 1.64; in experiment [8] it was 0.419. In addition, the z-score is 0.742 in [7] and -1.23 (inactive) in [9].

Turning to `COCCOC(=O)N1C(=O)[C@@]2(c3cc(C#CCCO)ccc31)[C@H](C(=O)N1CCN(c3ncccn3)CC1)[C@H]1C(=O)O[C@H](c3ccccc3)[C@H](c3ccccc3)N1[C@@H]2c1ccc(O)cc1`, the composite z-score in experiment [1] was determined as 2.17; in [2], 1.22; in [3], 1.19; in [4] it was 0.928; in experiment [5], 0.577; in experiment [6], 0.088. The composite z-score with Lefty1 is 0.413; in experiment [8] it was 0.613. Besides, the z-score in experiment [7] was 1.35; in experiment [9], -0.979 (inactive).

For `COC(=O)[C@@]1(Cc2ccc(OC)cc2)[C@@H]2[C@@H](CC(=O)[C@H]2CC(=O)C(=O)N2CCCC2)CN1C(=O)c1ccccc1`, the composite z-score in experiment [1] is 2.96; in [2], 1.27; in experiment [3], 0.888; in experiment [4] it was 1; in [5] it was 0.713; in [6], -0.256. For the same compound, the composite z-score was -0.265 in the experiment on Lefty1 and 1.47 in [8]. The z-score in experiment [7] is 0.483; in experiment [9], 0.596 (inactive).
